Bioassay records: PubChem BioAssay, National Center for Advancing Translational Sciences (NCATS)
An excerpt weighted towards active compounds, which were near 8.7% of everything screened.
G9a inh: inhibitors of human histone lysine methyltransferase G9a. AID 504332. Potency, µM (top dose mostly 102 µM), for inactives: at the top dose activity, negative = inhibition, actives largely listed as inhibitors. 8.8% of 350,000 active. G9a H3K9 monomethylation, AlphaScreen, 2 h. Q96KQ7; further: on the % scale 0 is the no-effect control and ±100 the full control effect; nearly all actives have a fitted effect of over 75% in size
Target sequence (Q96KQ7 913-1193 limits assumed): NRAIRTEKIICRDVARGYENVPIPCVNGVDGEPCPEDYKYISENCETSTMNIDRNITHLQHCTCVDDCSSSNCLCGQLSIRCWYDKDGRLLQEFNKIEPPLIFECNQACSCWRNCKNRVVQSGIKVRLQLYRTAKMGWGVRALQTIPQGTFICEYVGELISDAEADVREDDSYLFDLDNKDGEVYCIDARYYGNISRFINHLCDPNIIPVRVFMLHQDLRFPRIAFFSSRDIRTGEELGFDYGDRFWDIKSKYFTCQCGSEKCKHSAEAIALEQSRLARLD
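Readings reflect AlphaScreen signal from monomethyl-H3K9 antibody detection. HMT at 20 nM; substrate b-H3K9 500 nM; cofactor SAM 20 uM; 2 h RT reaction; compounds tested as titrations in qHTS with 15 min preincubation.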
Sfp inh: Sfp phosphopantetheinyl transferase inhibition. Q9F4F7. AID 1490. Biochemical Sfp PPTase activity, qHTS. Potency, µM, inactives show largest response in the series, negative = inhibition, hits mostly inhibitors. 3.5% of 310,000 active;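 further: the enzyme is Sfp with the accession as filed and its product quenches rhodamine fluorescence; 0% = enzyme reaction without inhibitor and -100% = no enzyme wells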
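Fluorescence-quenching assay with 15 nM Sfp, 5 uM rhodamine-CoA and 12.5 uM BHQ-2-labelled ybbR peptide in pH 7.6 Hepes/MgCl2 buffer. Enzyme was pre-incubated with compound for 15 min at room temperature. Rate was taken from the 30-min fluorescence change (525/598 nm).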
BAZ2B block: BAZ2B (human) inhibition | Q9UIF8 | AlphaScreen BAZ2B-H3K14Ac peptide displacement | Potency, µM (highest dose often 114 µM), for the others: at the top dose activity change, negative = inhibition, actives largely listed as inhibitors | 4.4% of 360,000 active | AID 504333; further: on the % scale 0 is the no-effect control and ±100 the full control effect; nearly all actives have a fitted effect of over 60% in size
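Compounds, titrated to a top concentration of 110 uM, were incubated 30 min at room temperature with preformed BAZ2B/acetyl-K14 H3 peptide complex (50 nM each). Proximity signal was measured by AlphaScreen after 20 min with beads.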
HP1b chromo inh: blocks HP1-beta chromodomain binding to methylated histone tails | P83916 | AlphaScreen HP1-beta / biotin-H3K9me3 peptide binding | Potency, µM (top dose mostly 114 µM), for inactives: at the top dose activity change, negative = inhibition, most hits filed as inhibitors | 0.56% of 390,000 active | AID 540317; further: nearly all actives have a fitted effect of over 70% in size
Target sequence (P83916 whole entry, looked up): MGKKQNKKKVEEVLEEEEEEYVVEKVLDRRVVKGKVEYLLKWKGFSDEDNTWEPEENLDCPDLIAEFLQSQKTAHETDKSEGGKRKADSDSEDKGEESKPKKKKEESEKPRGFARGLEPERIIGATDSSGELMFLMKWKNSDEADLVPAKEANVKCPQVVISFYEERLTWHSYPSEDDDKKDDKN
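Compound inhibition of the preformed complex between 50 nM HP1-beta and 50 nM biotinylated H3K9me3 peptide was read by AlphaScreen. Buffer was PBS pH 7.4 with 0.01% Tween-20. Incubations ran 30 min at room temperature, with 10 ug/mL donor/acceptor beads.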
ALOX12 inh: blocks human arachidonate 12S-lipoxygenase; 1.1% of 580,000 active; purified 12hLO, xylenol orange hydroperoxide absorbance; AID 1671190; Potency, µM (top dose mostly 108 µM), for the others: at the top dose activity change, negative = inhibition, actives largely listed as inhibitors; further: on the % scale 0 is the no-effect control and ±100 the full control effect
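Hydroperoxide product was detected by ferrous iron/xylenol orange as the 573 to 405 nm absorbance ratio. Arachidonic acid at 40 uM (final) was turned over for 30 min at room temperature by 150 nM human 12hLO, pH 7.0 Hepes buffer, after 15 min compound preincubation.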
JMJD2A Tudor: JMJD2A Tudor domain (human) inhibition; AlphaScreen JMJD2A-Tudor / H3K4me3 peptide binding; 4.4% of 390,000 active; Potency, µM (titrated, usually from 114 µM), without a hit: at the top dose activity change, negative = inhibition, usual class: inhibitors; further: on the % scale 0 is the no-effect control and ±100 the full control effect; nearly all actives have a fitted effect of over 50% in size
Starred values were filed as active, the others as inactive; ? = inconclusive; nt = no result given; [ ] = another dose, or the depositor's remark. The call rests on the fitted dose curve; in most records, active means well fitted curve in the direction sought with a large enough effect; inconclusive means small, poorly fitted or top-dose-only effect, or another doubt; inactive means no such curve, though single readings can be large; an effect the other way counts as inactive or inconclusive. Potency means the concentration at half of the fitted maximal effect.

SMILES	G9a inh	Sfp inh	BAZ2B block	HP1b chromo inh	ALOX12 inh	JMJD2A Tudor
CCOC(=O)c1c(NC(=O)CSc2nnnn2-c2ccccc2)sc2c1CC(C)(C)NC2(C)C	nt	-11%	71µM*	-5%	nt	?
CC(C)(CNC(=O)c1cc2c(s1)CCCCC2)N1CCOCC1	nt	nt	nt	nt	-8%	nt
O=c1[nH]c2ccc(NC(=S)Nc3ccc(Cl)cc3Cl)cc2[nH]1	-41%[59 µM]	4%	-4%	8%	?	-21%
O=[N+]([O-])c1ccc(O)c(/C=N/n2c(CO)nc3ccccc32)c1	-13%	0%	-20%	5%	4%	0%[11.4 µM]
CCN(CC)C(=O)CSc1nc(C)cc(-c2cccs2)c1C#N	10µM*	40µM*	-16%	2%	?	56µM*
Cc1ccc(I)c(C(=O)NC(C)(C)C)c1	nt	nt	nt	nt	2%	nt
O=C(NCCc1ccccc1)N1CCN(C(=O)N2CC3CC(C2)[C@H]2CCCC(=O)N2C3)CC1 (stereo partly drawn)	nt	nt	nt	nt	39%	nt
CCn1c(-c2nn(C)c(C)c2Cl)n[nH]c1=S	2.2µM*	-3%	0%	38%	-16%	?
CCc1ccc(NC(=O)C(C)OC(=O)c2cccc(S(=O)(=O)N3CCc4ccccc4C3)c2)cc1 (stereo not drawn)	7.9µM*	89µM*	15%	28%	-11%	-19%
Cc1ccccc1NC(=O)Cc1nc(COC(=O)c2ccccn2)cs1	50µM*	nt	9%	20%	?	1%
CC1(C)CC(=O)C(C(=O)/C=C/c2ccco2)C(=O)C1	23%[12.7 µM]	4%	?	?	?	?
CN(CC(=O)Nc1cccc(F)c1)C(=O)c1ccc(C2SCCS2)cc1	31%[59 µM]	nt	-7%	25%	-2%	-14%
CCNC(=S)Nc1sc2c(c1C#N)CCC(C)C2 (stereo not drawn)	?	-19%	-7%	8%	?	-12%
Cc1ccc(C(=O)NNC(=O)c2ccc(C)cc2)cc1	8%	13%	nt	14%	9%	-15%
COc1ccccc1NC(=O)CCN1C(=O)c2ccccc2C1=O	79µM*	1%	3%	24%	0%	1%
Cc1cc(C(=O)N2CCCC2c2nc(CCOCC3CCCC3)no2)nn1C (stereo not drawn)	nt	nt	nt	nt	36%	nt
Cc1cc(C(F)(F)F)nn1Cc1n[nH]c(=S)n1Cc1ccccc1	1.8µM*	8%	5%	24%	?	?
Cc1noc(C)c1-c1cncnc1NC1CC1	nt	3%	nt	nt	?	nt
O=S(=O)(c1ccc(=S)[nH]c1)N1CCN(Cc2ccccc2)CC1	nt	nt	nt	24%	40µM*	-16%
Cc1ccc2cc3cc(C(=O)NCCCN4CCCC4)oc3nc2c1	79µM*	18%	-16%	22%	?	?
COc1ccc2oc(C(=O)Nc3ccccc3N3CCOCC3)c(C)c2c1	45µM*	nt	8%	10%	0%	-13%
O=C(O)COc1ccc(Br)cc1/C=C1/SC(=O)N(CC(=O)N2CCCC2)C1=O	-36%[2.33 µM]	-12%	4%	38%	-2%	?
CCc1nn2c(=O)cc(COc3ccc(/C=C4\C(=N)N5N=C(C)SC5=NC4=O)cc3)nc2s1	-13%[59 µM]	4%	50µM*	15%	-4%	56µM*
Cc1cc(=O)n2[nH]c(COc3ccccc3)nc2n1	40µM*	8%	6%	32%	6%	2%
Clc1ccc(C=Nc2ccc(Cl)c(Cl)c2)cc1Cl	nt	nt	nt	nt	29%	nt
SMILES	G9a inh	Sfp inh	BAZ2B block	HP1b chromo inh	ALOX12 inh	JMJD2A Tudor
Cc1nc2ccccn2c1C(=O)NNC(=S)Nc1ccc(Cl)cc1	1.3µM*	0%	3%	-14%	-9%	?
N#CCC(=O)N/N=C/c1cc([N+](=O)[O-])ccc1N1CCOCC1	18%	5%	?	18%	-31%	-12%[11.4 µM]
N/C(=N\OC(=O)COc1ccc(Br)cc1)c1ccncc1	-4%[59 µM]	4%	6%	38%	-2%	-4%
COc1ccc(-n2c(Cc3cccn3C)nnc2SCC(=O)NCc2ccc(F)cc2)cc1	45µM*	-12%	?	5%	394%	-32%
COc1ccc(CNC(=O)C2CCCN(c3nnc(C)c4c(C)n(-c5ccc(C)cc5)nc34)C2)cc1 (stereo not drawn)	-30%[59 µM]	nt	-21%	36%	7%	-19%
Brc1ccccc1/C=N/Nc1nncc2ccccc12	nt	nt	nt	nt	-4%	nt
CC(=O)N(C1=C(N2CCOCC2)C(=O)c2ccccc2C1=O)c1ccc(C(=O)O)cc1	40µM*	-12%	-37%	37%	-18%	-20%
C#CCn1c(O)c(/C=C2/C=Nc3ccccc32)sc1=O	nt	nt	nt	nt	-3%	nt
COc1ccc(CNC(=O)c2ccc(NC(=O)N3CCSc4nc(C)cc(C)c43)cc2)c(OC)c1	nt	nt	nt	nt	-19%	nt
Cc1sc(NC(=O)/C=C/C(=O)O)c(C(N)=O)c1-c1ccc(C(C)(C)C)cc1	?	-55%	-26%	-28%	?	-32%
CCC(C)NCCCOc1ccc([N+](=O)[O-])cc1 (stereo not drawn)	?	-19%	?	-19%	-23%	79µM*
Cc1ccc(S(=O)(=O)/N=C2\C=C(NS(=O)(=O)c3ccccc3)C(=O)c3ccccc32)cc1	nt	nt	nt	?	?	32µM*
COc1ccc(C(=O)Nc2cc3c(cc2C(=O)c2ccc(C)cc2)OCCO3)cc1	nt	nt	nt	nt	-4%	nt
COC(=O)c1c(-c2cccs2)csc1NC(=O)c1cc(OC)cc(OC)c1	2.8µM*	nt	-35%	0%	-19%	-5%
O=C(C1CCCC1)N1CC2(Cc3ccccc3NC2=O)C1	nt	nt	nt	nt	11%[12.5 µM]	nt
CCCN1C(=O)/C(=C/c2ccc(N3CCCC3)c(C)c2)NC1=S	-48%[0.0925 µM]	1%	35µM*	?	-30%	35µM*
CCn1nc(C(=O)OCC(=O)Nc2ncc(Cl)c(C)c2Cl)c2ccccc2c1=O	50µM*	2%	?	-15%	?	?
O=C(NCc1cccc(F)c1)C1CCN(C(=O)c2ncn3c2COC(c2ccc(F)cc2)C3)CC1 (stereo not drawn)	nt	nt	nt	nt	38%	nt
